“And” between values parts separate entries of the source, which are not always exact repeats. Equal values may be shown once. Results filed as inconclusive are left out. Where a call stands in place of a potency, no number is given. The source holds several records for some structures; these can differ, active in one and inactive in another. The source made the active and inactive calls. Unless noted, the call rests on the fitted dose curve; in most records, active means well fitted curve in the direction sought with a large enough effect in the repeat runs; inconclusive means weak or mixed curves; inactive means no such curve, though single readings can be large; an effect the other way counts as inactive or inconclusive.
Experiments:
[1] = qHTS assay to identify small molecule antagonists of the peroxisome proliferator-activated receptor delta (PPARd) signaling pathway - cell viability counter screen (AID 743213); further: nearly all actives have a fitted effect of over 50% in size; further: potency means the concentration at half of the fitted maximal effect
Outline: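 Agonist-stimulated (L165041, 300 nM final) HEK293H PPARd UAS-bla cells are exposed to compounds for 17 h at 37 C, and ATP-based luminescence (CellTiter-Glo) from the same wells reports cytotoxicity.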

[2] = qHTS assay to identify small molecule agonists of the farnesoid-X-receptor (FXR) signaling pathway - cell viability counter screen (AID 743218); further: nearly all actives have a fitted effect of over 45% in size; further: potency means the concentration at half of the fitted maximal effect
Outline: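 Readout: CellTiter-Glo luminescence, 30 min RT, multiplexed after the FXR-bla FRET reading. HEK 293T FXR-UAS-bla cells received compound 5 h post-plating and were incubated 16 h at 37 C.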

[3] = qHTS assay to identify small molecule antagonists of the farnesoid-X-receptor (FXR) signaling pathway - cell viability counter screen (AID 743221; active means well fitted cell-killing curve with a large enough effect in the repeat runs, not every such curve was filed as active; further: nearly all actives have a fitted effect of over 50% in size; further: potency means the concentration at half of the fitted maximal effect)
Outline: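 Luminescence from CellTiter-Glo measures cytotoxicity in GeneBLAzer FXR-UAS-bla HEK 293T cells. Cells were exposed to compounds with 50 uM chenodeoxycholic acid (final) for 16 h at 37 C, in wells also used for the reporter readout.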

[4] = biological target: Vitamin D3 receptor (Homo sapiens) (UniProt P11473); assay: qHTS assay to identify small molecule agonists of the vitamin D receptor (VDR) signaling pathway (AID 743222; calls by dose curve)
Vitamin D3 receptor (Homo sapiens), sequence (P11473 whole entry, looked up): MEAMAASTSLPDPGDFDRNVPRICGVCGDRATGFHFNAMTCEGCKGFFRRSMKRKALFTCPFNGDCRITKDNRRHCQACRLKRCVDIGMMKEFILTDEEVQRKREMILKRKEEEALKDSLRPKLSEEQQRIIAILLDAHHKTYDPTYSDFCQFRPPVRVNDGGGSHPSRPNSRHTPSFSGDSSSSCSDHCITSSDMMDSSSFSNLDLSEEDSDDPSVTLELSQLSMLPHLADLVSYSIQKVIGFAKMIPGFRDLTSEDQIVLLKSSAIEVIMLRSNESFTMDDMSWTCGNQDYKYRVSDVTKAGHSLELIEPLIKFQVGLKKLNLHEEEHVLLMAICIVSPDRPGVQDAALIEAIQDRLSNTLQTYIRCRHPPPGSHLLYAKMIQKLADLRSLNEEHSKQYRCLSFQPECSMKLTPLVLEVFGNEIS
Outline: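 Following 4 h attachment at 37C, VDR-bla cells (2,000 per well) received DMSO-dissolved compounds or controls. After 16 h incubation, LiveBLAzer B/G FRET substrate was added and fluorescence read 2 h later at room temperature.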

[5] = biological target: Vitamin D3 receptor (Homo sapiens) (UniProt P11473); assay: qHTS assay to identify small molecule antagonists of the vitamin D receptor (VDR) signaling pathway (AID 743223; active means well fitted inhibition curve with a large enough effect in the signal ratio in the repeat runs, not every such curve was filed as active; the % refers to the signal ratio; further: potency means the concentration at half of the fitted maximal effect)
Outline: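 Antagonist mode uses 1alpha,25-dihydroxyvitamin D3 at 3 nM final as stimulus. VDR-bla cells receive compounds in DMSO, incubate 16 h at 37C, then a beta-lactamase FRET substrate for 2 h at room temperature before fluorescence measurement.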

[6] = qHTS assay to identify small molecule agonists of the NFkB signaling pathway - cell viability counter screen (AID 1159515; calls by dose curve; further: nearly all actives have a fitted effect of over 55% in size; further: potency means the concentration at half of the fitted maximal effect)
Outline: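 Plate 2,000 NFkB-bla ME-180 cells/well; incubate overnight. Add compounds, 5 hr at 37 C. Add FRET substrate, 1.5 hr RT. Add CellTiter-Glo, 30 min RT; read luminescence.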

[7] = qHTS assay to identify small molecule agonists of the endoplasmic reticulum stress response signaling pathway (AID 1159516; active means well fitted activation curve with a large enough effect in the signal ratio in the repeat runs, not every such curve was filed as active; the % refers to the signal ratio)
Outline: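 Beta-lactamase expression from the ER stress response element in HeLa reporter cells is quantified with the LiveBLAzer B/G FRET substrate, read at 405 nm excitation after 2 hr at room temperature, following 5 hr compound treatment at 37 C.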

[8] = qHTS assay to identify small molecule agonists of the endoplasmic reticulum stress response signaling pathway - cell viability counter screen (AID 1159517; calls by dose curve; further: nearly all actives have a fitted effect of over 50% in size; further: potency means the concentration at half of the fitted maximal effect)
Outline: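 Steps: seed 1,500 ESRE-bla HeLa cells per well; incubate overnight at 37 C, 5% CO2; add compounds in DMSO for 5 hr; run FRET substrate 2 hr RT; add CellTiter-Glo, wait 30 min, read luminescence.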

[9] = qHTS assay to identify small molecule antagonists of the retinoid-related orphan receptor gamma (ROR-gamma) signaling pathway - cell viability counter screen (AID 1159520); further: nearly all actives have a fitted effect of over 50% in size; further: potency means the concentration at half of the fitted maximal effect
Outline: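 Tet-on ROR gamma CHO cells were given compounds for 2 hr, then doxycycline hyclate at 1 uM final, and incubated 16 hr at 37 C. Viability was measured as ATP content by CellTiter-Glo luminescence.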

[10] = qHTS assay to identify small molecule agonists of the AP-1 signaling pathway - cell viability counter screen (AID 1159525; calls by dose curve; further: nearly all actives have a fitted effect of over 55% in size; further: potency means the concentration at half of the fitted maximal effect)
Outline: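 Same-well cytotoxicity counter screen of the Tox21 10K library in ME-180 cells. The readout is ATP-dependent luminescence after 5 h compound treatment. Data are normalised to DMSO and tetra n-octyl ammonium bromide controls.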

[11] = qHTS assay to identify small molecule agonists of the AP-1 signaling pathway (AID 1159526; calls by dose curve)
[12] = qHTS assay to identify small molecule agonists of the RXR signaling pathway - cell viability counter screen (AID 1159529); further: nearly all actives have a fitted effect of over 50% in size; further: potency means the concentration at half of the fitted maximal effect
Outline: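 HEK 293T RXRa-bla cells, 2% CS-FBS; 5 h settle; cpd 16 h 37 C, 5% CO2; CellTiter-Glo 30 min RT, luminescence. Tetraoctyl ammonium bromide as positive control.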

[13] = qHTS assay to identify small molecule antagonists of the retinoid acid receptor (RAR) signaling pathway - cell viability counter screen (AID 1159551); further: nearly all actives have a fitted effect of over 35% in size; further: potency means the concentration at half of the fitted maximal effect
Outline: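 Viability of C3RL4 cells is quantified from ATP by luminescence after 6 h treatment at 37 C with compounds and 1 uM retinol.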

[14] = qHTS assay to identify small molecule antagonists of the retinoic acid receptor (RAR) signaling pathway (AID 1159552; further: nearly all actives have a fitted effect of over 50% in size; further: potency means the concentration at half of the fitted maximal effect)
Outline: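 Cells of the C3RL4 line were seeded, incubated overnight, then dosed with compounds in DMSO followed immediately by retinol (1 uM final). Six hours later luciferase detection reagent went in; signal was measured after 30 min at RT.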

[15] = qHTS assay to identify small molecule agonists of the vitamin D receptor (VDR) signaling pathway - cell viability counter screen (AID 743224); further: nearly all actives have a fitted effect of over 50% in size; further: potency means the concentration at half of the fitted maximal effect
Outline: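 In parallel with the bla FRET readout, cytotoxicity toward VDR-bla cells after 16 h compound exposure was assessed by CellTiter-Glo, with luminescence recorded after a 30 min room-temperature incubation.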

[16] = qHTS assay to identify small molecule antagonists of the vitamin D receptor (VDR) signaling pathway - cell viability counter screen (AID 743225); further: nearly all actives have a fitted effect of over 50% in size; further: potency means the concentration at half of the fitted maximal effect
Outline: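 Read-out: CellTiter-Glo luminescence measured 30 min after reagent addition at room temperature. Cells were VDR-bla HEK 293T exposed 16 h at 37C, 5% CO2, to compound with 3 nM final calcitriol agonist.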

[17] = biological target: Retinoic acid receptor RXR-alpha (Homo sapiens) (UniProt P19793); assay: qHTS assay to identify small molecule agonists of the RXR signaling pathway (AID 1159527; calls by dose curve; further: nearly all actives have a fitted effect of over 35% in size; further: potency means the concentration at half of the fitted maximal effect)
Retinoic acid receptor RXR-alpha (Homo sapiens), sequence (P19793 whole entry, looked up): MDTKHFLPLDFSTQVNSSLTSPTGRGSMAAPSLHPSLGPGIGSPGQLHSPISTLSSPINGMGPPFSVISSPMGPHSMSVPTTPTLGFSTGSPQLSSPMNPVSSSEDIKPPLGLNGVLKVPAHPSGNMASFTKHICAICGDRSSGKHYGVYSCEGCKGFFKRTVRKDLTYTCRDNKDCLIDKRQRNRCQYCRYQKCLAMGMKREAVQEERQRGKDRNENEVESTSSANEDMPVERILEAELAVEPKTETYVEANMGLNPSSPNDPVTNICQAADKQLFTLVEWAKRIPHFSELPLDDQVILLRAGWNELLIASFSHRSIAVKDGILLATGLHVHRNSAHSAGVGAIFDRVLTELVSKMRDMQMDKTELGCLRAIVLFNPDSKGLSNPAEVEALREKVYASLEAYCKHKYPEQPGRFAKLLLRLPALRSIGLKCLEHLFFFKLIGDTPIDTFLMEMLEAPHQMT
Outline: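 Read-out: beta-lactamase FRET ratio (405 nm excitation, 460 and 530 nm emission) after 2 hr substrate loading at room temperature. Cells were RXR-alpha-UAS-bla HEK 293T treated with compounds for 16 hr in 2% charcoal-stripped FBS medium.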

[18] = biological target: Nuclear receptor ROR-gamma (Homo sapiens) (UniProt P51449); assay: qHTS assay to identify small molecule antagonists of the retinoid-related orphan receptor gamma (ROR-gamma) signaling pathway (AID 1159521; further: nearly all actives have a fitted effect of over 50% in size; further: potency means the concentration at half of the fitted maximal effect)
Outline: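 CHO Tet-on RORγ, RORE-luc reporter. Cpd 2 h pre-incubation, then dox hyclate 1 uM final, 16 h, 37 C/5% CO2. ONE-Glo luminescence; decrease = antagonist.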

[19] = biological target: Bile acid receptor (Homo sapiens) (UniProt Q96RI1); assay: qHTS assay to identify small molecule antagonists of the farnesoid-X-receptor (FXR) signaling pathway (AID 743217; active means well fitted inhibition curve with a large enough effect in the signal ratio in the repeat runs, not every such curve was filed as active; the % refers to the signal ratio; further: potency means the concentration at half of the fitted maximal effect)
Bile acid receptor (Homo sapiens), sequence (Q96RI1 whole entry, looked up): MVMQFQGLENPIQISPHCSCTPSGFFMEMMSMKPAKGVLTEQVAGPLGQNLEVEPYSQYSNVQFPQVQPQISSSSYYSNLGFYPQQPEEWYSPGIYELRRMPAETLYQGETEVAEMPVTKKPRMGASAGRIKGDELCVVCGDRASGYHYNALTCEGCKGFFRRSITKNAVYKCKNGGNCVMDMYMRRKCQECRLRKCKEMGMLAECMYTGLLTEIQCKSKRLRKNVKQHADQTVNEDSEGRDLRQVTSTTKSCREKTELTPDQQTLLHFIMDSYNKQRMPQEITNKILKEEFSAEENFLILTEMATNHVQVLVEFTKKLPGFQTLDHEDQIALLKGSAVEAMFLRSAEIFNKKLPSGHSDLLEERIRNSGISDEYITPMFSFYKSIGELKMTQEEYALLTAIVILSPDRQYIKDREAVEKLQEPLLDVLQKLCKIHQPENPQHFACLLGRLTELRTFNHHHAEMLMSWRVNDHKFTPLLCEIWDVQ
Outline: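 FRET fluorescence after 2 h room-temperature LiveBLAzer loading gives the readout. Prior step: FXR-bla HEK 293T cells, seeded and incubated 5 h, received test compounds plus 50 uM final CDCA for 16 h at 37 °C.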

[20] = biological target: Bile acid receptor (Homo sapiens) (UniProt Q96RI1); assay: qHTS assay to identify small molecule agonists of the farnesoid-X-receptor (FXR) signaling pathway (AID 743220; active means well fitted activation curve with a large enough effect in the signal ratio in the repeat runs, not every such curve was filed as active; the % refers to the signal ratio)
Outline: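 FXR-UAS-bla HEK 293T cells carrying a UAS-driven beta-lactamase reporter were plated for 5 h at 37C/5% CO2, then exposed to DMSO-dissolved Tox21 10K compounds for 16 h at 37C. A LiveBLAzer B/G FRET substrate was loaded for 2 h at room temperature before fluorescence reading.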

Compound | Potency [1] | Potency [2] | Potency [3] | outcome [4] | Potency [5] | Potency [6] | outcome [7] | Potency [8] | Potency [9] | Potency [10] | Potency [11] | Potency [12] | Potency [13] | Potency [14] | Potency [15] | Potency [16] | Potency [17] | Potency [18] | Potency [19] | outcome [20]
CCCCCCCCn1cc[n+](C)c1 | inactive | inactive | inactive | inactive | inactive | inactive | inactive | inactive | inactive | inactive | inactive | inactive | inactive | inactive | – | – | – | – | – | –
O=[N+]([O-])O | inactive | inactive | inactive | – | – | inactive | inactive | inactive | inactive | inactive | inactive | inactive | inactive | – | inactive | inactive | inactive and 21.9 µM (active) | – | – | –
CCC[N+]1(C)CCCC1 | inactive | inactive | inactive | – | – | inactive | inactive | inactive | inactive | inactive | inactive | inactive | inactive | – | inactive | inactive | inactive | inactive | – | –
COP(=O)(OC)OC=C(Cl)Cl | inactive | inactive | inactive | – | – | inactive | inactive | inactive | inactive | inactive | inactive | inactive | inactive | – | inactive | inactive | inactive | inactive | – | –
CCCCCCCCCCCCCC[P+](CCCCCC)(CCCCCC)CCCCCC | 15.6 µM (active) and 3.92 µM (active) | 13.9 µM (active) and 24.7 µM (active) and inactive | 22 µM (active) and 15.6 µM (active) and inactive | – | – | 19.6 µM (active) and 24.7 µM (active) and inactive | inactive | 31 µM (active) and 27.8 µM (active) and inactive | 9.73 µM (active) and 19.5 µM (active) | 11 µM (active) and 19.7 µM (active) and inactive | inactive | 8.75 µM (active) and 15.6 µM (active) | 27.4 µM (active) and 27.5 µM (active) and inactive | – | 9.82 µM (active) and 5.54 µM (active) | 19.6 µM (active) and 17.5 µM (active) | – | – | inactive | inactive
O=C(O)COc1ccc(Cl)cc1Cl | inactive | inactive | inactive | inactive | inactive | inactive | inactive | inactive | inactive | inactive | inactive | inactive | inactive | – | inactive | inactive | inactive | – | – | –
CC(=O)[O][Hg][c]1ccccc1 | 1.53 µM (active) and 1.1 µM (active) and 1.68 µM (active) | 968 nM (active) and 871 nM (active) and 2.11 µM (active) | 1.09 µM (active) and 1.1 µM (active) and 2.98 µM (active) | inactive | 863 nM (active) and 2.13 µM (active) | 485 nM (active) and 549 nM (active) and 1.34 µM (active) | – | 485 nM (active) and 692 nM (active) and 2.13 µM (active) | 304 nM (active) and 969 nM (active) and 422 nM (active) | 1.37 µM (active) and 2.45 µM (active) and 4.25 µM (active) | – | 1.72 µM (active) and 1.95 µM (active) and 2.39 µM (active) | 5.4 µM (active) and 13.7 µM (active) and 16.8 µM (active) | 1.92 µM (active) and 1.54 µM (active) and 2.11 µM (active) | 686 nM (active) and 871 nM (active) and 422 nM (active) | 1.37 µM (active) and 2.19 µM (active) and 2.39 µM (active) | – | 429 nM (active) and 545 nM (active) and 750 nM (active) | 776 nM (active) | –
CCCC[n+]1ccccc1C | inactive | inactive | inactive | – | – | inactive | inactive | inactive | inactive | inactive | inactive | inactive | inactive | – | inactive | inactive | inactive | inactive | – | –
